Shown is part of a subset that was picked to be rich in hits.
Pf Dd2 inh: qHTS Primary assay for Inhibitors of Plasmodium falciparum Dd2 growth in vitro | P. falciparum Dd2 growth, SYBR Green, 72 h | Potency, µM (titrated, usually from 28.9 µM), for inactives: at the top dose activity, negative = inhibition, most hits filed as inhibitors | 120,000 compounds, 4.3% hits | AID 1347417, 2020; active = well fitted inhibition curve with a large enough effect;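 note: plate controls were DMSO vehicle for no effect and reference drug for full effect; nearly all actives have a fitted effect of over 65% in size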
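Infected erythrocytes (Dd2, 0.3% parasitemia, 2.5% hematocrit final) are added to compound in RPMI-1640/Albumax II medium, grown 72 h at 37C in low oxygen, then lysed with saponin/Triton-X containing SYBR Green and read by fluorescence.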
* hit, by the source's call; i = inactive; [ ] = remark or other dose. Potency is the fitted concentration of half-maximal effect.

SMILES	Pf Dd2 inh
Cn1cc(C(=O)N2CCCCCCNC(=O)[C@@H]3C[C@@H](c4nc(Cc5ccccc5)no4)C[C@@H]32)cn1	-2.2%
C=CCN(C)C(=O)C[C@@H]1c2nc(NC(=O)c3cccc(F)c3)sc2C[C@@H]2[C@](C)(CO)[C@H](O)CC[C@]21C	-2.0%
C[S+](=O)([O-])N1Cc2ccccc2CC2(CCCN2Cc2ccncc2)C1 (centres undefined)	6.3%
C#C[C@H]1CN2CC[C@H]1C[C@@H]2COC(=O)Nc1ccc(C(C)(C)C)cc1	-14.7%[44.1 µM]
COc1ccc(CNC(=O)CCCn2c(SCC(N)=O)nc3cc4c(cc3c2=O)OCO4)cc1	31.6%
CCC(C)NC(=O)CC1Sc2ncccc2N(CC(C)C)C1=O (centres undefined)	-9.1%
COc1ccc(CN2CCn3c(nnc3-c3cccnc3)C2)cc1	-2.4%
COc1ccc(CCNC(=O)Cc2ccc(N(Cc3ccccc3)C(=O)c3ccco3)cc2)cc1	-6.8%
COc1ccc(CN2C[C@H]3CN(Cc4ccc(OC(F)(F)F)cc4)CCN3C2=O)cc1	i
O=C(Nc1nc2n(n1)C(c1ccc(F)cc1)C=C(c1ccccc1)N2)c1cccc([N+](=O)[O-])c1 (centres undefined)	3.16µM*
Cc1cnc(NC(=O)c2ccc3c(c2)OCCN(Cc2ncccn2)C3)s1	i
Cc1nnc2n1CCC(N(C)C(=O)CCc1c[nH]c3ccccc13)CC2 (centres undefined)	i
Cc1cnc(C2CCN(C(=O)NC(C)C)C2)n1C(C)C (centres undefined)	17.1%
O=C1OCC2(CCN(Cc3ccccc3O)C2)N1Cc1ccccc1 (centres undefined)	10µM*
Cc1occc1C(=O)N1CC(F)(F)C[C@H]1c1nnc(C2CC2)o1	7.8%
COc1ccc(CN(C(=O)c2ccco2)c2ccc(CC(=O)NC(C)C)cc2)cc1	i
O=C1CCN(C(=O)C2CCN(C(=O)C3(c4ccccc4)CC3)CC2)CCCCCCN1	2.5%
COCc1nnc2n1CCC(NC(=O)CCCc1nc3ccccc3s1)CC2 (centres undefined)	-18.4%
COc1ccc(F)c(C(=O)N2CCC3(CC2)[C@H](O)C[C@@H]3O)c1F	-0.7%
Cc1noc(-c2cn(C3CCN(C(=O)c4ccoc4)C3)nn2)n1 (centres undefined)	i
CCn1ccc(C(=O)N2CCC3(CC2)CC(c2nc(C)no2)N(C)C3)n1 (centres undefined)	4.7%
Cc1ccc(CCNc2ncnc3onc(-c4ccc(F)cc4)c23)cc1	106.4%
CN(Cc1ccc2nccnc2c1)C(=O)c1cc(COc2ccc(F)cc2F)on1	-23.5%
COc1ccc(CN2CCc3nc(C(C)C)nc(-c4ccc(O)cc4)c3C2)cc1	8.91µM*
CN1CCC(Oc2ccc(C(=O)N3CCOCC3)cn2)CC1	6.9%
SMILES	Pf Dd2 inh
CC1CCN(CCCNC(=O)CN2C(=O)CSc3ccc(S(=O)(=O)N4CCOCC4)cc32)CC1	5.6%
O=C(Nc1cc(Cl)ccc1Cl)c1ccc2c(c1)N(Cc1cccc(Cl)c1)C(=O)c1ccccc1S2=O (centres undefined)	3.98µM*
CN(Cc1ccco1)C(=O)c1cccc2c1CCN2C(=O)Nc1ccccc1	i
CC(C)c1cc(C(=O)N(C)CCc2noc(C3CC3)n2)nc2ncnn12	-13.3%
CCCN1CCCC12Cc1ccccc1CN(C(=O)C(C)C)C2 (centres undefined)	8.91µM*
O=C(C[C@H]1NC(=O)c2ccccc2NC1=O)Nc1nnc(C2CCCO2)s1 (some centres undefined)	i
c1csc(-c2ccnc3nc(C4CCC4)nn23)c1	4.7%
CCc1cccc(OCC(=O)c2ccc3c(c2)N(CC(=O)NCCCOC)C(=O)CO3)c1	i
Cc1cc(C)cc(C(=O)NC2CCN(c3cc(-c4ccccc4)[nH]n3)CC2)c1	-8.8%
COc1ccc(-c2cc(CC3(NCc4ccccc4)COC3)no2)cc1	i
Cc1ccc(C(=O)N2CCN(C(=O)c3nnn4c3COC(c3ccc(Cl)cc3)C4)CC2)c(C)c1 (centres undefined)	-1.8%
COc1cccc(C(=O)N2CCC(N3C(=O)CCC3C(=O)NCc3ccccc3)CC2)c1C (centres undefined)	-4.7%
CC(=O)N1CC2(CCCN2Cc2ccccn2)Cc2ccccc21 (centres undefined)	-15.9%
COc1ccc(NC(=O)c2ccc3c(c2)OCCN(C2CCC2)C3)c(F)c1	i
O=C1NCCCCCCN(C(=O)c2ccco2)[C@H]2C[C@H](c3nc(Cc4ccccc4)no3)C[C@@H]12	7.94µM*
CCOCC(=O)NC1CCN(c2cnn(C)c(=O)c2)CC1	20.1%
O=C(NCC1CCOCC1)C1CC(=O)N(c2n[nH]c3cccc(F)c23)C1 (centres undefined)	-12.7%
CN1C(=O)C(CC(N)=O)=C2CCCCC21 (centres undefined)	-22.3%
CCOc1ccc(CN2C(=O)c3ccccc3Sc3ccc(C(=O)NCc4ccc(C)cc4)cc32)cc1	12.6µM*
